# Source: PubChem BioAssay (Tox21)
# Results filed as inconclusive are left out. Calls of active or inactive are those of the source. Calls come from the whole dose curve; as a rule, active = well fitted curve in the direction sought with a large enough effect in the repeat runs; inconclusive = weak or mixed curves; inactive = no such curve, though single readings can be large; an effect the other way counts as inactive or inconclusive.
# Target: Nuclear receptor subfamily 1 group I member 2 (Rattus norvegicus) (UniProt Q9R1A7)
# Sequence (Q9R1A7 whole entry, looked up): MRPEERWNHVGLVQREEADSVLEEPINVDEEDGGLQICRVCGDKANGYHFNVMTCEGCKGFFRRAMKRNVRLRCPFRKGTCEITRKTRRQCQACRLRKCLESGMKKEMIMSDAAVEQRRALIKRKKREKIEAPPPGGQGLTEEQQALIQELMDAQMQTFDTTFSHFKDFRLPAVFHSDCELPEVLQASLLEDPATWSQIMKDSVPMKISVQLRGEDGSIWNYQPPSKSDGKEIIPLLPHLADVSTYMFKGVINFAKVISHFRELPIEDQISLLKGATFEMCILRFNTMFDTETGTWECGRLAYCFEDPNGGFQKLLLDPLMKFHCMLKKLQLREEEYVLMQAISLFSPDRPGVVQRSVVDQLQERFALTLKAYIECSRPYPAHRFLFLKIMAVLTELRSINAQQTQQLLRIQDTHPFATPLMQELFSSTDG
# Assay: Rat pregnane X receptor (rPXR) activation by small molecules, qHTS assay (AID 1346983); note: nearly all actives have a fitted effect of over 20% in size
# Conditions: rPXR luciferase reporter cells, One-Glo luminescence, 24 h; max activation: hits give high values
# Outline: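 Cell-based rPXR activation assay: rPXR cells, 2,000 per well, rested 5hr at 37 C, then exposed to compounds in DMSO for 24 hr at 37 C. Luciferase activity read by One-Glo luminescence after 30 min at room temperature.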
# % is set by controls: 0 for no effect and ±100 for the full control effect.
row,SMILES,max activation
1,O=S(=O)(O)O,0.359% (inactive)
2,COc1cc(NS(C)(=O)=O)ccc1Nc1c2ccccc2nc2ccccc12,-19% (inactive)
3,O=C(O)c1ccccn1,-2.98% (inactive)
4,Cc1ncc(C[n+]2csc(CCO)c2C)c(N)n1,-0.76% (inactive)
5,CC(C)(C)c1ccc2c(S(=O)(=O)O)c(C(C)(C)C)ccc2c1,-3.68% (inactive)
6,O.O.O.O.O.O.O.O=S(=O)([O-])[O-].[Co+2],-2.66% (inactive)
7,CCCCCCCCCCCCOS(=O)(=O)O,-3.52% (inactive)
8,CNCCC=C1c2ccccc2CCc2ccccc21,-3.34% (inactive)
9,CCCCCCCCCCCCCCCC[n+]1ccccc1,-15.5% (inactive)
10,CCN(CC)C(=S)S,-4.17% (inactive)
11,CCCCCCCCCCCCCCCCCC(=O)O,-4.34% (inactive)
12,CNC(=O)OCc1cccc(COC(=O)NC)n1,8.37% (inactive)
13,O=c1[nH]c(=O)n([C@H]2C[C@H](O)[C@@H](CO)O2)cc1/C=C/Br,-6.99% (inactive)
14,CCN1\C(=C/C=C/C=C/c2sc3ccccc3[n+]2CC)Sc2ccccc21,-28.2% (inactive)
15,O=C(O)c1ccccc1O,-4.21% (inactive)
16,CN1[C@@H](CC(=O)c2ccccc2)CCC[C@H]1C[C@H](O)c1ccccc1,4.75% (inactive)

# Target: Nuclear receptor subfamily 1 group I member 2 (Homo sapiens) (UniProt O75469)
# Assay: CYP3A4 induction through human pregnane X receptor (PXR) by small molecules, qHTS assay (AID 1346984); note: nearly all actives have a fitted effect of over 40% in size; note: potency is the fitted concentration of half-maximal effect
# Conditions: DPX-2 HepG2 PXR, CYP3A4-luciferin luminescence, 24 h; series mostly up to 46.1 µM
# Outline: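 qHTS, concentration-response format: HepG2 DPX-2 line, PXR/CYP3A4-luc. Exposure 24 h, 37C. Substrate Luciferin-IPA 3uM final, 3 h. Detection One-Glo, 30 min RT.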
row,SMILES,Potency
1,COc1cc(NS(C)(=O)=O)ccc1Nc1c2ccccc2nc2ccccc12,inactive
2,CC(=O)[C@]1(O)Cc2c(O)c3c(c(O)c2[C@@H](O[C@H]2C[C@H](N)[C@H](O)[C@H](C)O2)C1)C(=O)c1ccccc1C3=O,inactive
3,CNCCC=C1c2ccccc2CCc2ccccc21,7.08 µM (active)
4,CNC(=O)OCc1cccc(COC(=O)NC)n1,inactive
5,O=c1[nH]c(=O)n([C@H]2C[C@H](O)[C@@H](CO)O2)cc1/C=C/Br,inactive
6,CCN1\C(=C/C=C/C=C/c2sc3ccccc3[n+]2CC)Sc2ccccc21,inactive
7,CN1[C@@H](CC(=O)c2ccccc2)CCC[C@H]1C[C@H](O)c1ccccc1,inactive

# Target: Nuclear receptor subfamily 1 group I member 2 (Homo sapiens) (UniProt O75469)
# Assay: Human pregnane X receptor (PXR) activation by small molecules, qHTS assay (AID 1346985); note: nearly all actives have a fitted effect of over 40% in size
# Conditions: DPX-2 HepG2 CYP3A4-luciferase, 24 h; series mostly up to 38.3 µM
# Outline: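 DPX-2 cells (HepG2 co-transfected with a PXR response element and a CYP3A4-promoter luciferase construct) were seeded at 2,000 per well, rested 5 hr at 37C, then exposed to DMSO-dissolved compounds for 24 hr. Activation was read as luciferase luminescence.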
row,SMILES,Potency
1,CC(=O)[C@]1(O)Cc2c(O)c3c(c(O)c2[C@@H](O[C@H]2C[C@H](N)[C@H](O)[C@H](C)O2)C1)C(=O)c1ccccc1C3=O,inactive
2,CNC(=O)OCc1cccc(COC(=O)NC)n1,inactive
3,O=c1[nH]c(=O)n([C@H]2C[C@H](O)[C@@H](CO)O2)cc1/C=C/Br,inactive
